The source of these data is PubChem BioAssay (NCATS).

Records with an inconclusive call do not appear. The source made the active and inactive calls. Calls come from the whole dose curve; tested in HEK293 reporter line.

A short description of test [1]: qHTS for Inhibitors of the Functional Ribonucleoprotein Complex (vRNP) of Lassa (LASV) Arenavirus: LASV Primary Screen - GLuc reporter signal (AID 1347082; note: nearly all actives have a fitted effect of over 60% in size). (qHTS replaces the single test concentration by a dilution series.)
Test [2] in a line: qHTS for Inhibitors of the Functional Ribonucleoprotein Complex (vRNP) of Lassa (LASV) Arenavirus: Viability assay - alamar blue signal for LASV Primary Screen (AID 1347083). Note: nearly all actives have a fitted effect of over 80% in size.
Potency is the fitted concentration of half-maximal effect.

`CC(=O)O[C@@]12CO[C@H]1C[C@H](O)[C@@]1(C)C(=O)[C@H](O)C3=C(C)[C@@H](O)C[C@@](O)([C@@H](OC(=O)c4ccccc4)[C@@H]21)C3(C)C`: the Potency result in test [1] is “inactive”. In test [2], the Potency was 13.7 µM (active).

With `OC[C@H]1O[C@@H](n2cnc3c2NC=NC[C@@H]3O)C[C@H]1O`, the Potency result in test [1] and in test [2] was “inactive” each time.

Turning to `CNC(=O)c1ccc(N2C(=S)N(c3ccc(C#N)c(C(F)(F)F)c3)C(=O)C2(C)C)cc1F`, the Potency result in test [1] and in test [2] was “inactive” each time.

With `N#CC[C@H](C1CCCC1)n1cc(-c2ncnc3[nH]ccc23)cn1`, the Potency entry in test [1] and in test [2] was “inactive” in each case.

Consider `c1ccc(-c2nn3c(c2-c2ccnc4cc(OCCN5CCOCC5)ccc24)CCC3)nc1`, for which the Potency result in test [1] and in test [2] was “inactive” each time.

`Cn1cncc1[C@@](N)(c1ccc(Cl)cc1)c1ccc2c(c1)c(-c1cccc(Cl)c1)cc(=O)n2C`: the Potency result in test [1] was “inactive”. Also, the Potency in test [2] was 4.32 µM (active).

Take `C=C1C(=CC=C2CCCC3(C)[C@@H]([C@H](C)C=CC=CC(O)(CC)CC)CC[C@@H]23)C[C@@H](O)C[C@@H]1O` (stereo partly drawn): the Potency entry in test [1] and in test [2] was “inactive” throughout.

For `CCCCCCCC(=O)OCC(O)CO` (stereo not drawn), the Potency entry in test [1] and in test [2] was “inactive” throughout.

In the case of `Nc1ccccc1N`, the Potency entry in test [1] and in test [2] was “inactive” each time.

`COc1cc2c(Oc3ccc(-c4cnc(Nc5ccc(F)cc5)n(C)c4=O)cc3F)ccnc2cc1OCCCN1CCOCC1`: the Potency in test [1] is 21.7 µM (active); in test [2] it was 15.3 µM (active).

With `CC(C)(C)c1cc(C(C)(C)C)c(NC(=O)c2c[nH]c3ccccc3c2=O)cc1O`, the Potency entry in test [1] and in test [2] was “inactive” in each case.

For the compound `CN(C)c1ccc(Nc2nc(N)n(C(=O)c3c(F)cccc3F)n2)cc1`, in test [1], the Potency result is “inactive”. Also, in test [2], the Potency was 21.7 µM (active).

Take `CS(=O)(=O)Oc1ccc2c(NC(N)=O)c(C(=O)c3ccc(Cl)cc3Cl)oc2c1`: the Potency entry in test [1] is “inactive”. The Potency in test [2] is 27.3 µM (active).

For the compound `O=C(O)[C@@H](c1ccc(OCc2ccc3ccccc3n2)cc1)C1CCCC1`, the Potency entry in test [1] and in test [2] was “inactive” throughout.

On to `CN1CCN(c2c(F)cc3c(=O)c(C(=O)O)cn4c3c2OCN4C)CC1`, for which the Potency entry in test [1] and in test [2] was “inactive” in each case.

With `c1cc(-c2cnn3cc(-c4ccc(OCCN5CCCCC5)cc4)cnc23)ccn1`, the Potency in test [1] is 34.3 µM (active); in test [2], 17.2 µM (active).

With `Nc1ccccc1NC(=O)c1ccc(CNc2nccc(-c3cccnc3)n2)cc1`, in test [1], the Potency result is “inactive”. For the same compound, the Potency in test [2] is 6.85 µM (active).

Regarding `Nc1ccc(S(=O)(=O)Nc2ccccc2)cc1`, the Potency result in test [1] and in test [2] was “inactive” in each case.

As to `CCN(CC)CCn1c(=O)c(Cc2ccc(OC)cc2)nc2ccccc21`, the Potency result in test [1] and in test [2] was “inactive” in each case.

`NC(=O)Nc1cc(-c2cccc(F)c2)sc1C(=O)N[C@H]1CCCNC1`: the Potency was 1.22 µM (active) in test [1] and 0.306 µM (active) in test [2].

As for `CC(C)(C)C(O)C(Oc1ccc(Cl)cc1)n1cncn1` (stereo not drawn), the Potency result in test [1] and in test [2] was “inactive” throughout.

On to `Nc1nc(-c2nn(Cc3ccccc3F)c3ncccc23)nc(N)c1N1CCOCC1`, for which the Potency entry in test [1] and in test [2] was “inactive” in each case.

As for `CC(C)CCCC(C)CCCC(C)CCCCC(C)CCCC(C)CCCC(C)C` (stereo not drawn), the Potency entry in test [1] and in test [2] was “inactive” in each case.

With `O=C(O)c1ccc2cc(-c3ccc(O)c(C45CC6CC(CC(C6)C4)C5)c3)ccc2c1`, the Potency entry in test [1] and in test [2] was “inactive” throughout.

As for `COc1ccc(-c2ccc3c(N4CCOC[C@H]4C)nc(N4CCOC[C@H]4C)nc3n2)cc1CO`, the results for the Potency in test [1] and in test [2] were 0.0097 µM (active) and 0.0153 µM (active), respectively.

For the compound `CCC=CC[C@H]1C(=O)CC[C@@H]1CC(=O)OC`, the Potency entry in test [1] and in test [2] was “inactive” each time.

`[O-][n+]1cccc(CO)c1`: the Potency result in test [1] and in test [2] was “inactive” in each case.

With `O=C(O)CCc1ccc(NCc2cccc(Oc3ccccc3)c2)cc1`, the Potency entry in test [1] and in test [2] was “inactive” each time.

Regarding `COc1ncc(-c2ccc3nccc(-c4ccnnc4)c3c2)cc1NS(=O)(=O)c1ccc(F)cc1F`, the Potency in test [1] was 0.0485 µM (active); in test [2], 0.0097 µM (active).

For the compound `COc1cc2c(cc1OC)C(=O)CC2`, the Potency entry in test [1] and in test [2] was “inactive” throughout.

Regarding `O=[N+]([O-])c1cccc(S(=O)(=O)NCCNS(=O)(=O)c2cccc([N+](=O)[O-])c2)c1`, the Potency entry in test [1] and in test [2] was “inactive” each time.

`c1ccc2occc2c1`: the Potency result in test [1] and in test [2] was “inactive” in each case.

Consider `CN(C)CCN(C)C(=O)c1ccc(NC(=O)Nc2ccc(-c3nc(N4CCOCC4)c4ccn(CC(F)(F)F)c4n3)cc2)cc1`, for which the Potency in test [1] and in test [2] was 0.0485 µM (active) in each case.

With `CCN1CCN(Cc2ccc(-c3cc4c(N[C@H](C)c5ccccc5)ncnc4[nH]3)cc2)CC1`, in test [1], the Potency entry was “inactive”. In test [2], the Potency is 0.0077 µM (active).

Consider `COc1cc(OC2CCN(C)CC2)ccc1Nc1ncc2c(n1)n(C1CCCC1)c(=O)n2C`, for which the Potency entry in test [1] is “inactive”. The Potency in test [2] is 24.3 µM (active).

With `Nc1nc2c(ncn2CCC(CO)CO)c(=O)[nH]1`, the Potency result in test [1] and in test [2] was “inactive” in each case.

Regarding `CCC(C(=O)O)c1ccc(N2Cc3ccccc3C2=O)cc1` (stereo not drawn), the Potency result in test [1] and in test [2] was “inactive” in each case.

Regarding `OCCn1cc(-c2cnc3nnn(Cc4ccc5ncccc5c4)c3n2)cn1`, the Potency entry in test [1] and in test [2] was “inactive” throughout.

For the compound `COc1cc(Nc2ncc3c(n2)-c2ccc(Cl)cc2C(c2c(F)cccc2OC)=NC3)ccc1C(=O)O`, the Potency entry in test [1] and in test [2] was “inactive” in each case.
